Source: PubChem BioAssay (NCI)
Several values for one entry are separate records, joined by “and”; a condition that tells them apart may be missing. Equal values may be shown once. About 83,000 compounds went through this panel and 20% of them were active in at least one assay; those are over-represented in the sample as a whole.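 Cells were grown in 96-well plates and exposed to the test compound at a single concentration for 48 hours; results are reported as percent growth, with values below 10 considered active.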 Activity calls are given as the source filed them.

system: HL-60(TB) leukemia; test: NCI-60 one-dose screen, 48 h (100 = growth as untreated, 0 = no growth, -100 = all killed); conditions: 10 µM unless noted

Structure (SMILES) | growth
COc1ccc(C2c3cccn3-c3ccccc3N2C(C)=O)cc1 (stereo not given) | -49.9% (active)
Cc1ccc(C2=Nc3c(N)ncnc3NC(c3cccc(Nc4ccnc5cc(C(F)(F)F)ccc45)c3)C2)cc1 (stereo not given) | 0.514% (active)
Cc1ccc2c(C(C[N+](=O)[O-])c3ccccc3F)c(-c3ccccc3)[nH]c2c1 (stereo not given) | 27.3% (inactive)
C=CCn1c(C)nc2cc(Nc3nc(Nc4ccc5nc(C)n(CC=C)c5c4)nc4ccccc34)ccc21 | 84% (inactive)
CC1(C)CC2(C)CC(=O)C1C(C(=O)O)C2C(=O)O (stereo not given) | 97.9% (inactive)
Cc1ccc(Cl)c(NS(=O)(=O)c2ccc(-c3cnc(C4CC4)o3)cc2)c1 | -22% (active)
N#CCNC(=O)c1ccc(-c2ccnc(Nc3ccc(N4CCOCC4)cc3)n2)cc1 | -25.3% (active)
COc1cccc2cc(-c3nc(C4CCC(C(=O)O)CC4)n4ncnc(N)c34)[nH]c12 (stereo not given) | 33.3% (inactive)
CCCCCCCCCCCCCCCc1cc(O)ccc1N | -45.5% (active) and -6.54% (active)
N#CC1c2ccccc2C=CN1C(=O)c1ccccc1 (stereo not given) | 93.2% (inactive) and 71.1% (inactive)
CC12CCC(C(=O)CC1=O)C2(C)C (stereo not given) | 71.5% (inactive) and 93.6% (inactive)
CN1CCN(C(=O)OCc2ccc3c(Cl)cc(Cl)c(O)c3n2)CC1 | -18.9% (active)
CCOc1ccc(Nc2nc3c(s2)C(=O)c2ccccc2C3=O)cc1 | 25.1% (inactive)
CNC(=O)Nc1ccc(-c2nc(N3CCOCC3)nc3c2cnn3C2CCOCC2)cc1 | 11.3% (inactive)
CCOC(=S)SCc1ccc(Cl)cc1 | 65.8% (inactive)
O=S(=O)(Nc1cc(Br)c(O)c2ccccc12)c1ccc(F)cc1 | -26.9% (active)
COc1ccccc1NC(=O)c1sc2nc3c(cc2c1N)C(=O)CCC3 | 98.6% (inactive)
COc1ccc(/C=C/c2nnc(/C=C/c3ccc(OC)c(OC)c3)o2)cc1OC | 12.1% (inactive)
Oc1c(Cl)cc(Cl)c2cccnc12 | 56.4% (inactive) and 5.89% (active)
COc1ccccc1S(=O)Nc1ccccc1 (stereo not given) | 91.5% (inactive)

Structure (SMILES) | growth
NC1=NC(SCc2ccccc2CCl)c2ncn(Cc3ccccc3CCl)c2N1 (stereo not given) | -25.5% (active)
COC(=O)c1c2c(c(C)[n+]([O-])c1C)C(=O)C(NCc1ccc(O)cc1)=CC2=O | -8.85% (active)
COC(=O)C1(O)NC(=C(C#N)C#N)C(C#N)=C1C(=O)c1ccc(OC)c(OC)c1 (stereo not given) | 79% (inactive)
COc1cc(OC)cc(-c2n[nH]nc2-c2ccc3c(c2)OCO3)c1 | 8.65% (active)
Cc1ccc(C(=O)N2C/C(=C/c3ccccc3)C(=O)/C(=C/c3ccccc3)C2)cc1 | 73.7% (inactive)
Cc1ccc(Sc2oc(-c3ccc(C)cc3)nc2[P+](c2ccccc2)(c2ccccc2)c2ccccc2)cc1 | -45% (active)
CC(=O)N1N=C(c2ccc(Nc3nc(Nc4ccccc4)nc(Nc4ccccc4)n3)cc2)CC1c1cccc([N+](=O)[O-])c1 (stereo not given) | 94.8% (inactive)
O=[N+]([O-])c1ccc(Nc2nc(NCCN3CCOCC3)ncc2[N+](=O)[O-])cc1 | 102% (inactive)
CCCCCCCCCCCCCCCC(=O)N1CCN(C)CC1 | 47.3% (inactive)
CC(C)Sc1nc(NN)c(C#N)c(-c2ccccc2)n1 | 98.8% (inactive)
C=C(C)[C@@H]1CC[C@]2(C(=O)NCCNCCNC(=O)OC(C)(C)C)CC[C@]3(C)[C@H](CC[C@@H]4[C@@]5(C)CCC(=O)C(C)(C)[C@@H]5CC[C@]43C)[C@@H]12 | -14.3% [100 µM] (active)
Cc1ccc2nc(SCC(=O)Nc3ccc(-c4nc5ccccc5s4)c(Cl)c3)[nH]c2c1 | 111% (inactive)
C=CCn1c(SCC(=O)Nc2ccc(C(=O)/C=C/c3cc(OC)c(OC)c(OC)c3)cc2)nnc1-c1cc(-c2ccc(S(C)(=O)=O)cc2)nc2ccccc12 | 69.8% (inactive)
N#CC1=C(N)Oc2c(sc3c(Br)cccc23)C1c1ccc(F)cc1 (stereo not given) | -25.6% (active)
CC(=O)Nc1ncc(S(=O)(=O)c2ccc([N+](=O)[O-])cc2)s1 | 113% (inactive)
O=[N+]([O-])c1ccccc1/C=N\Nc1ccccc1 | 82.5% (inactive) and 87.4% (inactive)
Cc1cc2nc3c4cc(O)ccc4n(CCN(C)C)c3nc2cc1C | 7.36% (active)
O=[N+]([O-])c1ccc(N2CCN(Cc3ccccc3)CC2)c2c1no[n+]2[O-] | -33.2% (active)
CC(C)N1CCN(Cc2ccc3c(NNC(=O)c4ccccc4)nc4cc(F)ccc4n23)CC1 | 8.42% (active)
COc1cccc(-c2nn(-c3ccccc3)cc2-c2ccnc(NCCCNC(=O)Nc3ccc(Cl)c(Cl)c3)c2)c1 | 16.8% (inactive)
